# Source: PubChem
# Most compounds without a hit are left out; they make up all but 28% or so of the library.
# Pyk2 oligo antag – Pyk2 (human) oligomerization antagonism; z-score (the deposit names both 25 µM and 10 µM); Q293 cells, Pyk2 FERM NanoBiT luminescence; stronger effect = lower value; Q14289; 99,000 tested, 0.83% active;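 active means Z-score of -3 or lower, scaled per plate to the spread of control and sample wells; inactive means z-score above -3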;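 further: negative z-score means lost luminescence so less FERM oligomerization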
# CYP2C9 activ – activators of human CYP2C9. P11712. AID 1024. 96,000 tested, 1.4% active. activation factor at 5 µM. recombinant CYP2C9, luciferin-H conversion, luminescence; stronger effect = higher value; factor 1 = untreated enzyme, 0 = blocked;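 active means activation factor of 2 or more for CYP2C9 at a 5 µM dose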;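 further: 0 = sulfaphenazole-blocked wells and 1 = vehicle-only wells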
# Target sequence (P11712 whole entry, looked up): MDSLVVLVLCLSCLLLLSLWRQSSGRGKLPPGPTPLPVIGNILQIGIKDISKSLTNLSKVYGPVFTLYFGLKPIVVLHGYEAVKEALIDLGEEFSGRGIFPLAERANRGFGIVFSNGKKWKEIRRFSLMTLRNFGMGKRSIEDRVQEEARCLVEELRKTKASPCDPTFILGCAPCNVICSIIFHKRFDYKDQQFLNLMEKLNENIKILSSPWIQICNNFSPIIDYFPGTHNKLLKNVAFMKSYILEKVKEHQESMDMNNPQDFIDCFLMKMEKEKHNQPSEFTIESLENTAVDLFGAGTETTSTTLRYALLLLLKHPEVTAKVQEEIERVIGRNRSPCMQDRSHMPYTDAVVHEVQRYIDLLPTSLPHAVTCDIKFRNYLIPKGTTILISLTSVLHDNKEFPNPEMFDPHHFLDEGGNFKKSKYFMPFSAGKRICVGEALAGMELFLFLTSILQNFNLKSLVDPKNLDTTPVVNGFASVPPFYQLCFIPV
# CYP2C19 activ – cytochrome P450 2C19 (human) activation; recombinant CYP2C19, luciferin-H EGE luminescence; stronger effect = higher value; 0 = fully inhibited enzyme, 1 = untreated enzyme; 96,000 tested, under 10 active; activation factor at 5 µM;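 active means activation factor of at least 2 at 5 µM in the primary screen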;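 further: 0 = wells with 2.5 mM tranylcypromine and 1 = vehicle-only wells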
# CYP2C9 inh – inhibitors of human CYP2C9; P11712; 96,000 tested, 20% active; inhibition, % at 5 µM; CYP2C9 Supersomes, luciferin-H conversion, luminescence;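 active means blocking of liver enzyme CYP2C9 beyond about 50% at 5 µM, limit read from the data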
# CYP2C19 inhib – blocks human cytochrome P450 2C19; 96,000 tested, 21% active; P33261; inhibition, % at 5 µM; CYP2C19 Supersomes, luciferin-H EGE luminescence, 30 min;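 active means CYP2C19 inhibition above a set limit at 5 µM in the primary screen, cut at about 50% in these data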;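 further: plate controls were negative control wells for no effect and 2.5 mM tranylcypromine positive control for full effect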
# Starred values were filed as active, the others as inactive; x = no result shown.
SMILES,Pyk2 oligo antag,CYP2C9 activ,CYP2C19 activ,CYP2C9 inh,CYP2C19 inhib
CCOc1cc2[nH]c(=O)n(Cc3cccc(OC)c3)c(=O)c2cc1OCC,-0.39,0.9,1,6.9,-4.4
O=C(Nc1cccnc1)c1ccc(S(=O)(=O)N2CCCCCC2)cc1,1.32,0.3,0.4,73.0*,62.2*
CCOc1ccc(N(CC(=O)N2CCc3ccccc32)S(=O)(=O)c2c(C)noc2C)cc1,x,0.8,0.8,18.8,15.6
CSc1cccc(NC(=O)CSc2ccc(C)cc2)c1,1.66,1,0.8,-4.7,19.0
N#Cc1nc(-c2cccs2)oc1NCCCN1CCOCC1,1.27,0.8,0.6,24.6,41.4
OCC1CCCN(C(=S)NCCc2ccccc2)C1 (stereo unspecified),0.65,0.9,0.5,11.0,47.5
O=C(NCc1ccccn1)c1ccc(N2CCCC2=O)cc1,-0.08,1.1,1.2,-12.1,-18.8
Clc1ccc(/C=N/c2c(-c3ccc(Cl)cc3)nc3n2CCS3)cc1,-0.54,1,1,0.5,-0.4
O=C1/C(=C/c2ccccc2)Oc2cc(OC(=O)N3CCOCC3)ccc21,0.4,x,x,x,x
COCCn1c(SCC(=O)N2CCC(C)CC2)nc2ccccc2c1=O,-0.23,0.6,0.6,39.2,44.1
COc1ccccc1OCc1ccc(C(=O)n2nc(C)c(Cl)c2C)o1,1.2,1.4,0.6,-36.4,38.9
COc1cccc(N(C(=O)CNC(=O)c2ccco2)C(C(=O)NC2CCCCC2)c2ccncc2)c1 (stereo unspecified),0.05,0.2,0.4,76.0*,57.1*
COc1ccc(C(NC(=O)c2ccco2)c2ccc(OC)c(OC)c2)cc1OC,1.16,0.4,0.3,61.3*,72.4*
CCN(CC)S(=O)(=O)c1cccc(-c2nnc(SCC(=O)NC3CCCCCCC3)n2N)c1,-0.46,0.2,0.5,78.6*,52.2*
C[n+]1cnn2c1SCC1(COC1)C2,0.76,1,1,3.9,-0.4
COC(=O)C1=C(C(=O)OC)SC(=C2C(=S)C(C)(C)N(C(=O)C(C)C)c3ccccc32)S1,-2.42,0.1,0.6,94.7*,40.4
Cn1cccc1C(=S)N=P(C1CCCCC1)(N1CCOCC1)N1CCOCC1,-0.06,1.1,0.9,-10.7,11.5
COc1ccc(S(=O)(=O)N2CCCN(S(=O)(=O)c3ccc(OC)c(C)c3)CC2)cc1C,-1.47,x,x,x,x
Cn1c(-c2ccccc2)cnc1SCc1nc2ccccc2c(=O)[nH]1,0.34,0.8,0,20.8,99.6*
O=C1CC(Nc2ccccc2)C(=O)N1c1ccc(N2CCOCC2)cc1 (stereo unspecified),0.22,1.2,1.2,-20.0,-19.4
COc1ccc(CN2C(=O)c3cccnc3C2Nc2cc(Cl)c(OC)cc2OC)cc1 (stereo unspecified),-0.36,0.9,0.7,8.2,30.0
O=C(Nc1cccc2cccc(NC(=O)c3ccco3)c12)c1ccco1,0.03,1,0.3,-3.7,69.4*
CCOc1ccc(N(CC)C(=O)COc2cc(=O)n(CC)c3ccccc23)cc1,-0.06,0.1,0.3,94.4*,69.9*
CC1CCCC(C)N1C(=O)Cn1c(SCC(=O)NCc2ccc3c(c2)OCO3)nc2ccccc21 (stereo unspecified),1.31,0.1,0.4,90.1*,63.7*
O=C1OCCC1Sc1nc2ccccc2n1-c1ccccc1 (stereo unspecified),0.61,0.3,0.3,66.5*,69.2*
SMILES,Pyk2 oligo antag,CYP2C9 activ,CYP2C19 activ,CYP2C9 inh,CYP2C19 inhib
CCn1c(-c2cc3ccccc3cc2O)n[nH]c1=S,1.76,0.7,0.5,25.6,52.5*
CC1CCCC(N2C(=O)NC(NC(=O)c3ccco3)(C(F)(F)F)C2=O)C1C (stereo unspecified),0.24,0.6,0.4,42.9,63.1*
Cc1cc(C)n2ncc(C(=O)Nc3ccc4c(c3)OCO4)c2n1,0.24,0.3,0.6,74.5*,36.8
CCOc1ccc(N(CC(=O)NC2CCCC2)S(=O)(=O)c2c(C)[nH]c(=O)[nH]c2=O)cc1,x,0.7,1.1,32.7,-5.9
CC1CCN(S(=O)(=O)c2ccc3ncn(CC(=O)N(C)Cc4ccccc4)c(=O)c3c2)CC1,0.16,0.5,0.8,48.6,18.1
O=C(CN1C(=O)c2cccc3cccc1c23)NCC1CCCO1 (stereo unspecified),0.03,3.5*,1,-252.8,-0.2
c1ccc(CSc2nnc(-c3ccncc3)o2)cc1,-0.24,0.1,0,93.3*,97.1*
CCCCOc1ccc(C(=O)OC2CC(C)N(C)CC2C)cc1 (stereo unspecified),-0.12,1,0.9,1.9,11.2
CCN=c1sc2ccccc2n1CC(O)COc1ccccc1 (stereo unspecified),0.65,0.1,0,92.8*,98.8*
COCCCNC(=S)NNC(=O)c1cccnc1,0.66,0.8,1,20.2,-4.5
COCCCNc1cc(C)nc2ccccc12,-0.43,0.9,1,5.3,1.6
CN(C(=O)CSc1nc(-c2ccccc2)cn1N)C(c1ccccc1)c1ccccc1,-2.04,0.2,0.8,75.6*,24.5
CCCc1cc(N2CCN(C(=O)c3ccco3)CC2)n2c(nc3ccccc32)c1C#N,-0.08,0.2,0.8,76.4*,18.5
COc1ccccc1OCc1ccc(C(=O)NCc2ccco2)o1,-0.51,0.8,0.2,24.0,75.6*
CCc1ccc(C(=O)CN(C#N)c2nc(C)cc(C)n2)cc1,-0.61,1.7,0.7,-71.4,26.9
CCOc1ccc(C(=O)N[C@H](C(=O)O)C(C)C)cc1,1.36,0.9,0.9,11.2,6.1
O=C(CCc1nc2cccnc2n1Cc1ccccc1)NCCc1ccc(Cl)cc1,-1.07,0.3,0.3,68.9*,71.1*
O=C(Cn1nc(Cc2ccncc2)c2ccccc2c1=O)N1CCN(C(=O)c2ccco2)CC1,x,0.4,0.7,64.3*,34.0
CCOc1ccccc1C1CC(=O)Nc2cc(OC)c(OC)c(OC)c21 (stereo unspecified),-0.91,1,0.9,-1.3,8.4
CC(=O)Nc1cccc(NS(=O)(=O)Cc2ccc(Cl)cc2)c1,0.21,1.3,0,-25.6,96.5*
CCc1cc2c(=O)n(CC)c(SC(C)C(=O)Nc3c(C)n(C)n(-c4ccccc4)c3=O)nc2s1 (stereo unspecified),1.06,0.5,0.8,45.9,23.1
CCOc1ccc(C(O)C(CN2CCOCC2)c2ccccc2)cc1 (stereo unspecified),0.38,1,0.7,1.3,29.0
CC(C)(C)n1nnnc1C(c1cccc(C#N)c1)N1CCCc2ccccc21 (stereo unspecified),-0.65,0.1,0.1,93.9*,90.9*
COc1cc(S(=O)(=O)N2CCN(C(=O)c3ccccc3F)CC2)c(OC)cc1NC(C)=O,0.26,0.8,1,23.1,4.6
Cc1c(NC(=O)C(C)Sc2nnc(-c3ccccc3)o2)c(=O)n(-c2ccccc2)n1C (stereo unspecified),0.06,1.1,0.3,-11.4,70.2*
OCc1nc2ccccc2n1CC(O)Cn1ccc2ccccc21 (stereo unspecified),2.05,0.2,0.1,84.1*,90.1*
CCN1C(=O)C2(C(C#N)=C(N)Oc3c2c(C)nn3-c2ccccc2)c2ccccc21 (stereo unspecified),-1.51,0.2,0.4,79.4*,60.7*
CC(c1ccccc1F)n1cc(C(=O)NCCc2ccco2)nn1 (stereo unspecified),0.25,0.4,0.6,58.0*,35.2
COc1cccc(NC(=O)COC(=O)c2ccc(S(=O)(=O)NCc3ccco3)cc2)c1,-0.16,0.1,0.9,86.0*,7.3
CC(C)(C)C(=O)N1CCC(O)(CS(=O)(=O)Cc2ccccc2Cl)CC1,1.59,0.9,0.9,14.5,13.3
